The supplement of paper PMC6763611

test system: Plasmodium falciparum NF54; assay: growth inhibition relative to untreated control; higher = more inhibition; conditions: 1 µM; MM + chorismate end-products (CM screening medium); 72 h
Method in brief: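 P. falciparum NF54 ring stages (1% hematocrit, 1% parasitemia, 100 μL/well in 96-well half-area dark plates) were exposed for 72 h at 37 °C to single 5 μM or 1 μM doses of Pathogen Box compounds. The medium was minimal RPMI or minimal RPMI plus chorismate end-products (2.2 μM folate, 7.3 μM pABA, 7.3 μM pHBA, 111 μM tyrosine, 90 μM phenylalanine, tryptophan). Growth inhibition was read by SYBR Green, normalised to untreated controls, with uninfected erythrocytes as background.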

Q: How did the growth inhibition turn out when `O=C(Nc1nnc(-c2ccc(Cl)s2)o1)c1ccc(Cl)s1` was run?
A: 34.8%

Q: For `Cc1ccc(S(=O)(=O)N2CCN(C(=O)c3cc(-c4ccccc4)n[nH]3)CC2)cc1`, which growth inhibition is on record?
A: 94.2%

Q: `COc1ccc(-c2cnc3ccc(N4CCCC4)nn23)cc1OC` was tested. Which growth inhibition did it give?
A: 79.9%

Q: With `CCC(Sc1nc2ccccc2o1)C(=O)Nc1nnc(C)s1` (stereo unspecified) as the molecule, how does the growth inhibition read?
A: 13.2%

Q: `CCOc1ccc(OCC(=O)Nc2cc(C)cc(C)c2)cc1` was tested. Which growth inhibition did it give?
A: 24.6%

Q: How did the growth inhibition turn out when `COC(=O)c1c(NC(=O)c2cc3ccccc3oc2=O)sc2c1CCN(Cc1ccccc1)C2` was run?
A: < 0%

Q: How did the growth inhibition turn out when `CC1COC2(CCN(c3nc(=O)c4cc(C(F)(F)F)cc([N+](=O)[O-])c4s3)CC2)O1` (stereo unspecified) was run?
A: 6.95%

Q: With `COc1ccc(-c2cnc3cnc(-c4cccc(OC(C)C)c4)cn23)cc1` as the molecule, how does the growth inhibition read?
A: 36.4%

Q: For `COc1cc(CN2CCC3(C=Cc4ccccc43)CC2)cc2c1OCO2`, which growth inhibition is on record?
A: > 100%

Q: `O=C(Nc1ccc(N2CCNCC2)nc1)c1oc(-c2ccccc2)nc1C(F)(F)F` was tested. Which growth inhibition did it give?
A: 91.7%

Q: Which growth inhibition does the source give for `CN1CCN(S(=O)(=O)c2ccc(-c3ccc4c(Nc5ncc(Cl)cn5)ccnc4c3)cc2)CC1` here?
A: 96.5%

Q: `O=C(COc1cccc(F)c1)Nc1nc(-c2ccccn2)cs1` was tested. Which growth inhibition did it give?
A: < 0%

Q: Which growth inhibition does the source give for `O=C(C1CCN(c2nnc(-n3cccc3)s2)CC1)N1CCC(Cc2ccccc2)CC1` here?
A: 6.31%

Q: For `COc1ccc(Cl)cc1NC(=O)CN(C)C(=O)c1cnn(-c2ccccc2)n1`, which growth inhibition is on record?
A: 98.1%

Q: Which growth inhibition does the source give for `CC(C)(C)OC(=O)N1CCC(Cn2nc(-c3cnc4ccccc4c3)c3c(N)ncnc32)CC1` here?
A: > 100%

Q: `COc1ccc(Cn2cnc3c(-c4ccco4)nc(Cl)nc32)cc1` was tested. Which growth inhibition did it give?
A: < 0%

Q: How did the growth inhibition turn out when `Cc1ccc2nc(Cl)c(CNCc3cccs3)cc2c1` was run?
A: 49.9%

Q: Which growth inhibition does the source give for `C[C@H]1COc2c(N3CCN(C)CC3)c(F)cc3c(=O)c(C(=O)O)cn1c23` here?
A: 17.1%

Q: How did the growth inhibition turn out when `O=C(NC1CCN(c2ccnc3ccccc23)C1)c1cccc(C(F)(F)F)c1` (stereo unspecified) was run?
A: 80.7%

Q: With `Cc1ccc2nc(C)c(-c3ccn(Cc4ccccc4)n3)n2c1` as the molecule, how does the growth inhibition read?
A: 43%

Q: For `CS(=O)(=O)N1CCC(CCn2nc(Cc3cccc4ccccc34)c3c(N)ncnc32)CC1`, which growth inhibition is on record?
A: < 0%

Q: Which growth inhibition does the source give for `CC(C)(C)n1nc(Cc2ccc(F)c(Cl)c2)c2c(N)ncnc21` here?
A: 5.37%

Q: For `CC(Oc1cccc(Cl)c1)C(=O)Nc1ccc2oc(-c3ccncc3)nc2c1` (stereo unspecified), which growth inhibition is on record?
A: < 0%

Q: `Clc1cccc(CO[C@H]2CCc3ccccc3[C@@H]2n2ccnn2)c1` was tested. Which growth inhibition did it give?
A: 7.57%

Q: Which growth inhibition does the source give for `CCC(Sc1nc2ccccc2o1)C(=O)Nc1nccs1` (stereo unspecified) here?
A: 66.4%

Q: Which growth inhibition does the source give for `CC(C)(C)c1cc(C(=O)N2CCN(c3nccnc3C#N)CC2)n(Cc2ccccc2)n1` here?
A: 73.4%

Q: With `COc1ccccc1OCCCCn1c(C2CC2)nc2ccccc21` as the molecule, how does the growth inhibition read?
A: 37%

Q: For `CNC(=O)c1cc(S(=O)(=O)N2CCN(c3ccccn3)CC2)cs1`, which growth inhibition is on record?
A: 98.3%

Q: How did the growth inhibition turn out when `Cc1ccc(-c2nc(CN(Cc3ccccn3)C(C)C)cs2)o1` was run?
A: 47.7%

Q: How did the growth inhibition turn out when `O=C(NCCN1CCCC1)c1cc(NCCN2CCOCC2)nc2ccc(Cl)cc12` was run?
A: 97.7%

Q: With `Cc1[nH]c2ccccc2c1C(c1cccs1)N1CCN(C)CC1` (stereo unspecified) as the molecule, how does the growth inhibition read?
A: 11.9%

Q: Which growth inhibition does the source give for `COC(=O)c1cccc2oc(-c3cccc(OC)c3NC(=O)c3cc(-c4ccccc4)on3)nc12` here?
A: < 0%

Q: With `COc1ccc(CCN2CCC(NCc3cccc(N(C)C)c3)CC2)cc1` as the molecule, how does the growth inhibition read?
A: 88.1%

Q: For `Cc1ccccc1CN1CCC(O)(c2ccc(Cl)c(C(F)(F)F)c2)CC1`, which growth inhibition is on record?
A: 51.6%

Q: How did the growth inhibition turn out when `COc1cc(Br)cc2cc(C(=O)Nc3cccc(C(F)(F)F)c3)c(=O)oc12` was run?
A: 11.9%

Q: How did the growth inhibition turn out when `COc1ccc(-c2nnc3ccc(-c4cccc(C(C)C)c4)cn23)cc1OC` was run?
A: 9.51%

Q: Which growth inhibition does the source give for `CN1CCN(c2nccc3nc(-c4ccc(F)c(F)c4)[nH]c23)CC1` here?
A: 58.8%

Q: For `Cc1ncc(-c2ccnc(Nc3ccc(S(C)(=O)=O)cc3)n2)n1C(C)C`, which growth inhibition is on record?
A: 67%

same assay, conditions: 1 µM; minimal medium (MM); 72 h

Q: `O=C(Nc1nnc(-c2ccc(Cl)s2)o1)c1ccc(Cl)s1` was tested. Which growth inhibition did it give?
A: 22.8%

Q: For `Cc1ccc(S(=O)(=O)N2CCN(C(=O)c3cc(-c4ccccc4)n[nH]3)CC2)cc1`, which growth inhibition is on record?
A: 87.1%

Q: `COc1ccc(-c2cnc3ccc(N4CCCC4)nn23)cc1OC` was tested. Which growth inhibition did it give?
A: 78%

Q: `CCC(Sc1nc2ccccc2o1)C(=O)Nc1nnc(C)s1` (stereo unspecified) was tested. Which growth inhibition did it give?
A: 0.545%

Q: `CCOc1ccc(OCC(=O)Nc2cc(C)cc(C)c2)cc1` was tested. Which growth inhibition did it give?
A: < 0%

Q: For `COC(=O)c1c(NC(=O)c2cc3ccccc3oc2=O)sc2c1CCN(Cc1ccccc1)C2`, which growth inhibition is on record?
A: 8.51%

Q: `CC1COC2(CCN(c3nc(=O)c4cc(C(F)(F)F)cc([N+](=O)[O-])c4s3)CC2)O1` (stereo unspecified) was tested. Which growth inhibition did it give?
A: 12.6%

Q: How did the growth inhibition turn out when `COc1ccc(-c2cnc3cnc(-c4cccc(OC(C)C)c4)cn23)cc1` was run?
A: 34.1%

Q: How did the growth inhibition turn out when `COc1cc(CN2CCC3(C=Cc4ccccc43)CC2)cc2c1OCO2` was run?
A: < 0%

Q: Which growth inhibition does the source give for `O=C(Nc1ccc(N2CCNCC2)nc1)c1oc(-c2ccccc2)nc1C(F)(F)F` here?
A: > 100%

Q: `CN1CCN(S(=O)(=O)c2ccc(-c3ccc4c(Nc5ncc(Cl)cn5)ccnc4c3)cc2)CC1` was tested. Which growth inhibition did it give?
A: 96.3%

Q: With `O=C(COc1cccc(F)c1)Nc1nc(-c2ccccn2)cs1` as the molecule, how does the growth inhibition read?
A: 2.24%

Q: `O=C(C1CCN(c2nnc(-n3cccc3)s2)CC1)N1CCC(Cc2ccccc2)CC1` was tested. Which growth inhibition did it give?
A: 8.02%

Q: Which growth inhibition does the source give for `COc1ccc(Cl)cc1NC(=O)CN(C)C(=O)c1cnn(-c2ccccc2)n1` here?
A: 95.6%

Q: Which growth inhibition does the source give for `CC(C)(C)OC(=O)N1CCC(Cn2nc(-c3cnc4ccccc4c3)c3c(N)ncnc32)CC1` here?
A: < 0%

Q: How did the growth inhibition turn out when `COc1ccc(Cn2cnc3c(-c4ccco4)nc(Cl)nc32)cc1` was run?
A: 13.5%

Q: Which growth inhibition does the source give for `Cc1ccc2nc(Cl)c(CNCc3cccs3)cc2c1` here?
A: 31.9%

Q: How did the growth inhibition turn out when `C[C@H]1COc2c(N3CCN(C)CC3)c(F)cc3c(=O)c(C(=O)O)cn1c23` was run?
A: < 0%

Q: With `O=C(NC1CCN(c2ccnc3ccccc23)C1)c1cccc(C(F)(F)F)c1` (stereo unspecified) as the molecule, how does the growth inhibition read?
A: > 100%

Q: Which growth inhibition does the source give for `Cc1ccc2nc(C)c(-c3ccn(Cc4ccccc4)n3)n2c1` here?
A: 33.9%

Q: Which growth inhibition does the source give for `CS(=O)(=O)N1CCC(CCn2nc(Cc3cccc4ccccc34)c3c(N)ncnc32)CC1` here?
A: 24.3%

Q: For `CC(C)(C)n1nc(Cc2ccc(F)c(Cl)c2)c2c(N)ncnc21`, which growth inhibition is on record?
A: < 0%

Q: For `CC(Oc1cccc(Cl)c1)C(=O)Nc1ccc2oc(-c3ccncc3)nc2c1` (stereo unspecified), which growth inhibition is on record?
A: 2.28%

Q: For `Clc1cccc(CO[C@H]2CCc3ccccc3[C@@H]2n2ccnn2)c1`, which growth inhibition is on record?
A: < 0%

Q: `CCC(Sc1nc2ccccc2o1)C(=O)Nc1nccs1` (stereo unspecified) was tested. Which growth inhibition did it give?
A: 33%

Q: With `CC(C)(C)c1cc(C(=O)N2CCN(c3nccnc3C#N)CC2)n(Cc2ccccc2)n1` as the molecule, how does the growth inhibition read?
A: > 100%

Q: `COc1ccccc1OCCCCn1c(C2CC2)nc2ccccc21` was tested. Which growth inhibition did it give?
A: 21.3%

Q: Which growth inhibition does the source give for `CNC(=O)c1cc(S(=O)(=O)N2CCN(c3ccccn3)CC2)cs1` here?
A: 96.6%

Q: With `Cc1ccc(-c2nc(CN(Cc3ccccn3)C(C)C)cs2)o1` as the molecule, how does the growth inhibition read?
A: 20.3%

Q: Which growth inhibition does the source give for `O=C(NCCN1CCCC1)c1cc(NCCN2CCOCC2)nc2ccc(Cl)cc12` here?
A: 97.2%

Q: Which growth inhibition does the source give for `Cc1[nH]c2ccccc2c1C(c1cccs1)N1CCN(C)CC1` (stereo unspecified) here?
A: 21.1%

Q: `COC(=O)c1cccc2oc(-c3cccc(OC)c3NC(=O)c3cc(-c4ccccc4)on3)nc12` was tested. Which growth inhibition did it give?
A: < 0%

Q: With `COc1ccc(CCN2CCC(NCc3cccc(N(C)C)c3)CC2)cc1` as the molecule, how does the growth inhibition read?
A: > 100%

Q: Which growth inhibition does the source give for `Cc1ccccc1CN1CCC(O)(c2ccc(Cl)c(C(F)(F)F)c2)CC1` here?
A: 30%

Q: `COc1cc(Br)cc2cc(C(=O)Nc3cccc(C(F)(F)F)c3)c(=O)oc12` was tested. Which growth inhibition did it give?
A: 6.95%

Q: With `COc1ccc(-c2nnc3ccc(-c4cccc(C(C)C)c4)cn23)cc1OC` as the molecule, how does the growth inhibition read?
A: 3.89%

Q: How did the growth inhibition turn out when `CN1CCN(c2nccc3nc(-c4ccc(F)c(F)c4)[nH]c23)CC1` was run?
A: 66.9%

Q: `Cc1ncc(-c2ccnc(Nc3ccc(S(C)(=O)=O)cc3)n2)n1C(C)C` was tested. Which growth inhibition did it give?
A: 59.4%
